Measurements: PubChem BioAssay AID1159580 (chemical genetic matrix, 2015)
“And” between values parts separate entries of the source, which are not always exact repeats. Equal values may be shown once. In all, about 5,500 compounds went through this assay and about 2,000 (36%) were called active. Inconclusive results (about 18%) are left out. No stated cut-off is given here; in the data, active means normalized growth mostly below about 0.91 (no sharp cut-off); inconclusive means no clear call, values can overlap the other calls; inactive means mostly above about 0.92. The list shows a part of the results.

Assay: chemical genetic growth profiling, strain panel (AID 1159580);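 further: tested at 20 µM; growth read once vehicle control cultures reached saturation at 30 °C; 1 = growth at the plate median or of vehicle wells; lower values mean less growth of the strain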
Conditions: S. cerevisiae deletion strains, growth OD

Measured: normalized growth

CCc1ccc(CCOc2ccc(CC3SC(=O)NC3=O)cc2)nc1 (configuration not stated)
inactive: locus YAL013W, strain DEP1, active compounds read low 1.01 | locus YAL021C, strain ccr4, active compounds read low 1.03 | locus YAL026C, strain drs2, active compounds read low 1.01 | locus YAL030W, strain snc1, active compounds read low 0.999 | locus YBL061C, strain skt5, active compounds read low 1.01 | locus YBR009C, strain hhf1, active compounds read low 1 | locus YBR021W, strain FUR4, active compounds read low 1 | locus YBR023C, strain chs3, active compounds read low 1 | locus YBR171W, strain sec66, active compounds read low 1.02 | locus YBR229C, strain ROT2, active compounds read low 0.993 | locus YBR231C, strain swc5, active compounds read low 0.999 | locus YBR279W, strain paf1, active compounds read low 1 | locus YCL011C, strain gbp2, active compounds read low 1 | locus YCL016C, strain dcc1, active compounds read low 1 | locus YCL029C, strain bik1, active compounds read low 0.996 | locus YCL061C, strain MRC1, active compounds read low 1.01 | locus YCL069W, strain vba3, active compounds read low 1.01 | locus YCR088W, strain abp1, active compounds read low 1.01 | locus YDL005C, strain med2, active compounds read low 1 | locus YDL035C, strain GPR1, active compounds read low 0.983 | locus YDL040C, strain nat1, active compounds read low 0.99 | locus YDL074C, strain BRE1, active compounds read low 0.974 | locus YDL101C, strain DUN1, active compounds read low 1.01 | locus YDL134C, strain PPH21, active compounds read low 0.998 | locus YDL185W, strain tfp1, active compounds read low 1 | locus YDL192W, strain arf1, active compounds read low 0.996 | locus YDR001C, strain nth1, active compounds read low 1.01 | locus YDR069C, strain doa4, active compounds read low 1.03 | locus YDR101C, strain arx1, active compounds read low 0.995 | locus YDR137W, strain rgp1, active compounds read low 0.916 | locus YDR150W, strain NUM1, active compounds read low 1.01 | locus YDR159W, strain sac3, active compounds read low 1.01 | locus YDR162C, strain NBP2, active compounds read low 1.02 | locus YDR195W, strain ref2 0.995 | locus YDR297W, strain sur2, active compounds read low 1.02 | locus YDR318W, strain mcm21, active compounds read low 0.994 | locus YDR334W, strain swr1, active compounds read low 1.02 | locus YDR335W, strain msn5, active compounds read low 1.02 | locus YDR388W, active compounds read low 0.989 | locus YDR392W, strain spt3, active compounds read low 1 | locus YDR502C, strain sam2, active compounds read low 0.994 | locus YEL003W, strain gim4, active compounds read low 1.02 | locus YEL037C, strain rad23, active compounds read low 1.01 | locus YEL061C, strain CIN8 (second series), active compounds read low 1 | locus YEL061C, strain CIN8, active compounds read low 1.02 | locus YER015W, strain faa2, active compounds read low 1.01 | locus YER016W, strain bim1, active compounds read low 1.01 | locus YER110C, active compounds read low 0.997 | locus YER111C, strain swi4, active compounds read low 1 | locus YER155C, strain BEM2 (second series), active compounds read low 1.05 | locus YER155C, strain BEM2, active compounds read low 0.995 | locus YER167W, strain BCK2, active compounds read low 1 | locus YFR010W, strain ubp6, active compounds read low 1.02 | locus YGL078C, strain dbp3, active compounds read low 0.988 | locus YGL086W, strain mad1, active compounds read low 0.996 | locus YGL167C, strain pmr1, active compounds read low 1 | locus YGL173C, strain kem1, active compounds read low 1.02 | locus YGL227W, strain vid30, active compounds read low 0.995 | locus YGL240W, strain doc1, active compounds read low 1.02 | locus YGL248W, strain PDE1, active compounds read low 0.999 | locus YGL253W, strain hxk2, active compounds read low 0.993 | locus YGR078C, strain PAC10, active compounds read low 1.06 | locus YGR135W, strain pre9, active compounds read low 0.993 | locus YGR229C, strain SMI1, active compounds read low 1.01 | locus YGR252W, strain gcn5, active compounds read low 0.946 | locus YHR013C, strain ard1, active compounds read low 1.03 | locus YHR027C, strain rpn1, active compounds read low 1.02 | locus YHR030C, strain SLT2, active compounds read low 1 and 0.969 | locus YHR079C, strain IRE1 (second series), active compounds read low 0.993 | locus YHR079C, strain IRE1, active compounds read low 0.959 | locus YHR094C, strain hxt1, active compounds read low 0.988 | locus YHR129C, strain ARP1, active compounds read low 0.999 | locus YHR142W, strain chs7, active compounds read low 1.01 | locus YHR200W, strain rpn10, active compounds read low 0.995 | locus YIL066C, strain RNR3, active compounds read low 1.01 | locus YIL073C, strain SPO22, active compounds read low 1.05 | locus YIL125W, strain kgd1, active compounds read low 0.988 | locus YIR030C, strain dcg1, active compounds read low 0.994 | locus YJL092W, strain hpr5, active compounds read low 1 | locus YJL095W, strain BCK1 (second series), active compounds read low 0.998 | locus YJL095W, strain BCK1, active compounds read low 0.979 and 1.01 | locus YJL115W, strain asf1, active compounds read low 1 | locus YJL129C, strain trk1, active compounds read low 1.02 | locus YJL134W, strain LCB3, active compounds read low 1 | locus YJL154C, strain vps35, active compounds read low 1.02 | locus YJL164C, strain tpk1, active compounds read low 0.991 | locus YJL166W, strain qcr8, active compounds read low 1.02 | locus YJL168C, strain set2, active compounds read low 0.99 | locus YJL187C, strain SWE1 (second series), active compounds read low 1.01 | locus YJL187C, strain SWE1, active compounds read low 1.01 | locus YJR043C, strain POL32, active compounds read low 0.991 | locus YJR066W, strain TOR1, active compounds read low 0.942
